Measured values as given in PubChem BioAssay (NCI).
About 83,000 compounds went through this panel and 20% of them were active in at least one assay; those are over-represented in the sample as a whole.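 Plates (96-well) were seeded with cells, treated with compound at one concentration, and incubated for 48 hours before percent growth was determined.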 Activity calls are given as the source filed them. How the source made its calls: active means growth percent below 10; inactive means the rest.

The molecules below were run on UACC-257 melanoma (assay: NCI-60 one-dose screen, 48 h (100 = growth as untreated, 0 = no growth, -100 = all killed)). Details: 10 µM unless noted.

Row | Compound | growth
1 | CCCCN(CCCC)c1ccc(C(=N)c2ccc(N(CCCC)CCCC)cc2)cc1 | -81.1% (active)
2 | Clc1ccc(-c2nc3ccccc3s2)cc1Cl | 114% (inactive)
3 | Cc1nc2c3c(ncn2n1)Oc1c(c(=O)[nH]c2ccccc12)C3c1ccc(Cl)cc1 (centres undefined) | 105% (inactive)
4 | O=C(NNC(=S)Nc1ccccc1)c1cc2ccc1CCc1ccc(cc1)CC2 | 85.8% (inactive)
5 | O=C(Nc1ccc2c(c1)OCCO2)C(=O)c1c[nH]c2ccccc12 | 70.7% (inactive)
6 | COc1ccc2c(c1)C(c1cc(OC)c3c(c1)OCO3)C1=C(COC1=O)N2 (centres undefined) | 66.1% (inactive)
7 | Fc1ccc(Nc2nc(NCCNc3ccnc4cc(Cl)ccc34)nc(N3CCOCC3)n2)cc1 | -88.8% (active)
8 | S=c1[nH]nc(-c2cc3ccc2CCc2ccc(cc2)CC3)n1-c1ccccc1 | 103% (inactive)
9 | CC(C)(C)NCCC(O)c1cc2c(Cl)cc(Cl)cc2c2cc(C(F)(F)F)ccc12 (centres undefined) | -81.7% (active)
10 | COc1ccc2cc(-c3ccc(-c4ccc(C(=N)N)cc4)s3)ccc2c1 | 104% (inactive)
11 | CCN(CC)CCC(CNc1c2ccc(Cl)cc2nc2ccc(OC)cc12)c1ccccc1 (centres undefined) | -91.1% (active)
12 | Cc1ccc(S(=O)(=O)C2=C3C(=C(c4ccccc4)c4ccccc43)CN(S(=O)(=O)c3ccc(C)cc3)C2)cc1 | 91% (inactive)
13 | Cc1ccc(S(=O)(=O)NCCNc2nccc(-c3c(-c4cccc(N)c4)nc4sccn34)n2)cc1 | 91.1% (inactive)
14 | CC(C)NCCCNC1=C(Cl)C(=O)c2ccccc2C1=O | 3.04% (active)
